Measured values reported in PubChem BioAssay (NCI).
Compounds without any hit were thinned out: in the full panel of roughly 83,000, 20% have a hit.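 Assay: single dose, 48 h. Readout: percent growth (0 = no net growth; negative = cell death). Active: <10.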 A number with no mark means an inactive call. Active and inactive are the calls of the source.

Assays:
Assay in all cases: NCI-60 one-dose screen, 48 h (100 = growth as untreated, 0 = no growth, -100 = all killed)
[1] = test system: NCI-H226 lung; conditions: 10 µM unless noted
[2] = test system: HOP-62 NSCLC; conditions: 10 µM unless noted
[3] = test system: HOP-92 NSCLC; conditions: 10 µM unless noted
[4] = test system: NCI-H522 lung; conditions: 10 µM unless noted
[5] = test system: A549/ATCC NSCLC; conditions: 10 µM unless noted
[6] = test system: COLO 205 colon; conditions: 10 µM
[7] = test system: SNB-75 CNS; conditions: 10 µM unless noted
[8] = test system: SK-MEL-2 melanoma; conditions: 10 µM unless noted
[9] = test system: EKVX NSCLC; conditions: 10 µM unless noted
[10] = test system: TK-10 renal; conditions: 10 µM unless noted
[11] = test system: OVCAR-5 ovarian; conditions: 10 µM unless noted
[12] = test system: OVCAR-4 ovarian; conditions: 10 µM unless noted
[13] = test system: SK-OV-3 ovarian; conditions: 10 µM unless noted
[14] = test system: NCI/ADR-RES ovarian; conditions: 10 µM unless noted
[15] = test system: MALME-3M melanoma; conditions: 10 µM unless noted
[16] = test system: ACHN renal; conditions: 10 µM unless noted
[17] = test system: SR leukemia; conditions: 10 µM
[18] = test system: IGROV1 ovarian; conditions: 10 µM

Compound	growth [1]	growth [2]	growth [3]	growth [4]	growth [5]	growth [6]	growth [7]	growth [8]	growth [9]	growth [10]	growth [11]	growth [12]	growth [13]	growth [14]	growth [15]	growth [16]	growth [17]	growth [18]
N#CC(C#N)=Cc1ccc2ccccc2c1	106%	113%	95.1%	96.7%	107%	110%	103%	102%	121%	111%	106%	110%	104%	108%				
COc1ccc(C(c2ccc(OC)cc2)C(Cl)(Cl)Cl)cc1	96.9%	83.1%		60%	94.6%			77.4%	95.7%	90.3%	91.9%		96.2%	89.6%	91.8%	92.1%	71.8%	76.4%
O=C(CC1(O)C(=O)Nc2ccc(F)cc21)c1ccc(C(=O)NCC2CCC3(CC2)OOC2(CCCCC2)OO3)cc1 (stereo not given)	69.3%	-14.4% (active)				33.7%			-29.9% (active)		87.3%	65.6%	91.1%	80%	-35.8% (active)	-25.2% (active)	-43.2% (active)	3.82% (active)
CC(=O)Nc1ccc(Cc2ccc(NC(C)=O)cc2)cc1	107%	94.1%	45.6%	104%	95%		93.4%	125%	103%	106%				95.9%	103%	101%	125%	116%
O=c1cc[nH]c(=O)o1	98.4%	102%	118%				84.7%	93.3%		84.1%	109%		102%	111%	95.2%	115%		104%
CCCC(C)(C)c1ccc2c(c1)OC(C)(C)[C@@H]1CC=C(C)C[C@@H]21	98.3%	90.4%	100%	93.2%		107%	88.2%	94.7%	106%	107%	107%		89.2%	98.9%	93.6%	105%		95.7%
C[C@@H]1CC[C@@H]2[C@@H]1[C@H](OC(=O)/C=C/C1CCCCC1)[C@]1(C3CCCCC3)C[C@@H](OC(=O)CO)[C@@]2(C)O1	56.9%	69.7%	41.6%	46.9%	60.6%		76.9%	73.7%	78.1%	81.7%	101%		69%	12.2%	78.8%	14.9%		
CC1(C)N=C(N)N=C(N)N1c1ccc(CCC(=O)Nc2cccc(S(=O)(=O)F)c2)cc1	89%	82.8%		91.1%		93.4%	59.5%	102%	56.8%	98.9%	91.2%				-7.62% (active)	99.3%	35.6%	39.4%
N#[N+]c1cnc([O-])[nH]c1=O	88%	105%		14.4%		94.2%	74.7%	96.7%	114%		83.9%	100%	94%		105%	94.4%	64.8%	
COc1ccc2c(c1)NC1=C(C(=O)OC1)C2c1cc(OC)c(OC)c(OC)c1 (stereo not given)	49.6%	44.2%		-26.2% (active)	15.6%	-48.5% (active)	45.7%		53.8%		36.1%	37%	36.9%	-34.5% (active)	21.7%	31.1%	5.65% (active)	
Nc1c(Br)cc([N+](=O)[O-])cc1[N+](=O)[O-]	92.9%	117%	120%	105%	92.3%	116%	99.2%	138%	93.6%	114%	106%	107%	107%			125%	111%	
c1ccc(-c2ccc3ccccc3[o+]2)cc1	85.4%	96.2%	83.2%	81.2%	90.8%	111%	80.5%		87.1%	139%	103%	90.5%	89.4%	92.5%	101%	91.6%	84.5%	82.7%
CC1(CF)NC(=O)NC1=O (stereo not given)	119%	107%	84.4%	122%	113%	114%	89.9%	121%	104%	128%			109%	107%			115%	
CC(CC(C#N)(c1ccccc1)c1ccccc1)N1CCOCC1 (stereo not given)	112%	97.6%	83.5%		95.6%	101%	104%	101%		105%	89.5%	108%	109%	106%	120%		84.3%	102%
FC(F)=C(F)c1ccccc1	113%	87.4%			108%	104%	88.8%	98.5%			112%	111%	97.5%	106%	101%	110%	80.4%	99%
Cc1cc(NC(=O)CCc2ccc(N3C(N)=NC(N)=NC3(C)C)cc2)ccc1S(=O)(=O)F	37.4%	28.7%		-17.2% (active)		36%	52.5%	-21.1% (active)	58.8%	14.1%	17.9%	62.1%	67.3%	19.2%	32.3%	70.9%	-23.7% (active)	
COc1cc(/C=C\c2cc(OC)c(OC)c(OC)c2)cc(N/C=C\C(=O)c2ccc(OC(F)(F)F)cc2)c1OC	54.4%	23.8%		-54.8% (active)		3.12% (active)		-13.4% (active)			44.2%		19.9%	5.87% (active)		43%	4.84% (active)	48.3%
COc1cc(C2CC(=O)Nc3nc(N)[se]c32)cc(OC)c1OC (stereo not given)	103%	70.9%	138%	107%	45.7%	107%	98.9%	89.2%	90%			105%		107%	105%	103%	65.8%	62%
O=C(c1cccs1)C1NO[N+]([O-])=C1c1cccs1 (stereo not given)	-0.733% (active)	89.6%	-35.9% (active)	-92.1% (active)	86.9%	6.64% (active)	-11.5% (active)		102%	-46.8% (active)	114%			47.5%	-55.3% (active)	22.8%	22.4%	7.37% (active)
COc1cc(C2(C#N)CCN(C)CC2)cc(OC)c1OC	110%	103%	100%		88.8%	107%	84.9%		112%	108%	97.5%	104%	105%	104%	113%		91.2%	109%
CCCCN(CCCC)CC(O)c1ccccc1 (stereo not given)	113%	114%		112%	104%	134%	91.5%	115%	96.7%	115%	93.6%	95.4%		105%		102%	102%	115%
ClCCN(CCCl)C(c1ccccc1)c1ccc(Cl)cc1 (stereo not given)	75.4%	108%	57.4%	65%	88.9%	114%	81.8%		102%	81.1%	118%	96.9%	109%	79%		28.9%	5.67% (active)	
